# High-throughput results from PubChem.
# Dicer processing – blocks human Dicer maturation of pre-miR-21; Q9UPY3; cat-ELCCA pre-miR-21 Dicer processing, chemiluminescence; hits give high values; z-score at 25 µM; 47,000 tested, 6% active; AID 1347074; in the data active = z-score above about 3, passing the limit was not always enough;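 also: plate controls were vehicle for no effect and no enzyme for full effect; higher signal means more uncleaved substrate so more Dicer inhibition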
# Numbers without * were called inactive. This is one part of a sample in which hits are shown more often than they occur.
SMILES,Dicer processing
O=C(Nc1ncnc2sc3c(c12)CCC3)c1ccc(F)cc1,1.83
O=C(c1nn2c(C(F)(F)F)cc(-c3ccccc3)nc2c1Br)N1CCOCC1,-0.52
Cc1cc(F)ccc1S(=O)(=O)Nc1ccc2oc(C)c(C(=O)OC(C)C)c2c1,-0.11
CCn1c2c(c(=O)[nH]c1=O)C(c1cccc(Cl)c1)C1=C(N2)c2ccccc2C1=O (configuration not stated),-0.43
CN(C)c1nc(Oc2ccc(=O)n(C)n2)nc(N2CCOCC2)n1,-1.02
CCc1ccc(C2C(C(=O)OCC3CCCO3)=C(C)NC3=C2C(=O)CC(C)(C)C3)cc1 (configuration not stated),7.04*
COC(=O)c1c(C)oc2ccc(NS(=O)(=O)c3ccc(Br)cc3)cc12,0.56
CCOC(=O)c1c(NC(=O)Nc2ccc(Cl)c(Cl)c2)sc2c1CCC(C)C2 (configuration not stated),-0.21
CCN(C(=O)c1cnc(Oc2ccccc2)cc1C(F)(F)F)c1ccc(Cl)cc1,-1.77
COC(=O)c1cc2c(s1)-c1cc(Cl)ccc1S(=O)(=O)C2,-1.16
CC12N=NCC1C(=O)N(c1cccc(Cl)c1)C2=O (configuration not stated),0.44
CCOC(=O)c1cnc2cc(C)ccn2c1=O,-0.86
CC1CCN(c2nc3ccccc3nc2SCC(=O)N2CCN(C3CCCC3)CC2)CC1,1.96
CN(CCc1ccccn1)Cc1ccc(F)cc1,-0.8
O=C1C2C3C=CC(C3)C2C(=O)N1c1cccc(N2C(=O)C3C4C=CC(C4)C3C2=O)n1 (configuration not stated),12.5
COc1nccnc1NS(=O)(=O)c1ccc(NCc2cc(Cl)ccc2O)cc1,3.71*
C(=C\c1nc2ccccc2o1)/c1ccccc1,-0.71
Cc1cc(S(=O)(=O)c2nc3ccc(Cl)cc3s2)c(C)cc1Cl,-2.18
CCCOc1ccc(C2C(C(=O)OC)=C(C)NC3=C2C(=O)CC(c2ccc(OC)cc2)C3)cc1 (configuration not stated),2.1
COc1cc(C2C(C#N)=C(N)Oc3c2ccc2ccccc32)cc(Br)c1O (configuration not stated),3.27*
N#Cc1nc(-c2ccc(Cl)cc2)oc1N1CCOCC1,3.68*
COc1ccc(-c2coc3cc(OCc4ccc(Br)cc4)cc(O)c3c2=O)cc1OC,3.88*
C=CCSc1ncnc2c1sc1nc(C)cc(C)c12,3.08*
CCC(CO)NC(=S)Nc1c(C)cc(C)cc1C (configuration not stated),-0.92
CCOC(=O)C1=C(C)Nc2ncnn2C1c1ccc(N(CC)CC)cc1 (configuration not stated),2.06
SMILES,Dicer processing
OCCNc1ncnc2ccccc12,0.02
NC(=O)N/N=C1\CCCc2ccccc21,-0.65
ONC(=Nc1cc(Cl)cc(Cl)c1)c1ccccc1,3.02*
COc1ccc(C2/C(=C(/O)c3ccc(Cl)cc3)C(=O)C(=O)N2CC(C)C)cc1OC (configuration not stated),-0.29
COc1cccc(C2CC(=O)Nc3nc(N)[nH]c(=O)c32)c1OC (configuration not stated),-1.05
COc1ccc(C2c3c(n(C)c(=O)n(C)c3=O)N=C3c4ccccc4C(=O)C32)cc1OC (configuration not stated),-0.39
Cc1cc(=O)[nH]c(SCC(=O)C(C)(C)C)n1,0.9
COc1ccc(-c2nc3c4cnn(-c5ccc(C)cc5)c4ncn3n2)cc1OC,-0.15
O=C(Cc1cccs1)N1c2ccccc2Sc2ccccc21,0.57
CC(C)(C)NC(=S)NC1CCN(Cc2ccccc2)CC1,0.92
N/C(=N\OC(=O)N1CCOCC1)c1c(Cl)cccc1Cl,-0.1
COc1ccc(C2Nc3ccccc3NC3=C2C(=O)CC(C)(C)C3)cc1Cn1cc([N+](=O)[O-])cn1 (configuration not stated),1.47
Cn1c(/C=C/c2ccccc2)nc2ccccc21,3.73*
COc1cc(-c2cc(O)c3c(C)oc(C)c3c(=O)c2)ccc1O,1.51
CCOC(=O)CN(C(=O)CSc1nc(C)cc(C)c1C#N)c1ccccc1,-0.89
COc1ccc(Oc2coc3cc(OCC(=O)NC4CCCCC4)ccc3c2=O)cc1,-1.01
O=C(CSc1nnc(-c2ccco2)n1-c1ccccc1)c1c[nH]c2ccccc12,0.79
C=CCN1C(=O)C(=Nc2ccc(Cl)cc2)c2ccccc21,2.39
CCC(C)OC(=O)C(C)Oc1ccc2c(=O)c(Oc3ccc(C)cc3)coc2c1 (configuration not stated),4.2*
CCCOc1ccc(C2c3c(oc4ccccc4c3=O)C(=O)N2c2nncs2)cc1OCC (configuration not stated),0.86
Cc1ccc(C2Nn3c(nnc3-c3ccccc3)SC2C(=O)N2CCOCC2)cc1 (configuration not stated),-0.66
Cc1c2c(=O)n(-c3ccccc3)[nH]c2cc(=O)n1Cc1ccco1,3.34*
Oc1ccccc1C=NCC1CCC(CN=Cc2ccccc2O)CC1 (configuration not stated),-0.73
COc1ccc(N2CC3CCc4ccccc4C3=N2)cc1 (configuration not stated),-0.95
N#Cc1nccnc1Oc1ccc(Cl)cc1,-1.77
SMILES,Dicer processing
CCOc1cccc(C2Nc3c(C)cc(C)cc3-c3cc(C)nn32)c1O (configuration not stated),2.6
CCOC(=O)C1CCN(C(=O)N2c3ccccc3Sc3ccccc32)CC1,4.83*
CCc1c(C)nc2nc(N)[nH]n2c1=O,0.42
CN(C)c1ccc(C(O)c2nc3ccccc3n2Cc2ccccc2)cc1 (configuration not stated),-0.3
COc1ccccc1/C=C/c1nc2ccccc2n1C,-0.47
Oc1ccc(NCc2cccs2)cc1,1.03
Cc1ccc2c(c1C)NC(=O)CC(c1ccccc1O)=N2,1.55
CC1=C2CCC(C)CC23C2C(=O)N(Cc4ccc(Cl)cc4)C(=O)C2C1C1C(=O)N(Cc2ccc(Cl)cc2)C(=O)C13 (configuration not stated),0.45
O=c1[nH]c(-c2ccc(Cl)cc2)nc2c1CSC2,0.12
O=C(NCc1ccc(S(=O)(=O)NCc2cc(F)cc3c2OCOC3)s1)c1ccc(Cl)cc1,0.28
COc1nc2c(c(-c3ccc(Cl)cc3Cl)c1C#N)CCc1ccccc1-2,3.13*
OC(COC1=NCNc2cc(Cl)ccc21)c1ccc2c(c1)OCCO2 (configuration not stated),-1.51
CC1(O)CCOC(=O)C1 (configuration not stated),1.46
Cn1c(=O)c2c(nc(Cl)n2Cc2cccc(Cl)c2)n(C)c1=O,0
O=C(O)CCCNc1ncnc2ccccc12,-0.76
COC(=O)C1C2C=CC3(CN(C(C)c4ccccc4)C(=O)C13)O2 (configuration not stated),1.02
CCN(CC)c1ccc(NS(=O)(=O)c2ccccc2)cc1,4.78*
Cc1ccc(C)n1-c1cc([N+](=O)[O-])ccc1N1CCN(S(=O)(=O)c2cn(C)cn2)CC1,4.85*
CC(C1CC1)N(Cc1ccccc1)C(=O)CCC(=O)O (configuration not stated),0.7
O=C(NCC1CCCO1)c1nn2c(C(F)(F)F)c3c(nc2c1Cl)-c1ccccc1CC3 (configuration not stated),2.86
CS(=O)(=O)/C(C#N)=C/c1c(-c2ccccc2)nc2n1CCS2,1.54
CCc1ccc(Oc2c(C(F)(F)F)oc3cc(OCC(=O)OC)ccc3c2=O)cc1,-0.71
CCN(CC)CCn1c(NCc2ccc(N(C)C)cc2)nc2ccccc21,4.42*
CC(=O)Nc1cc(N2CC(C)CC(C)C2)c(F)cc1[N+](=O)[O-] (configuration not stated),28.1*
CCN(CC)CCn1c(NCc2ccc(Br)cc2)nc2ccccc21,2.86
SMILES,Dicer processing
COc1ccccc1C1C(C(=O)OC(C)C)=C(C)Nc2nnnn21 (configuration not stated),3.17*
C/C(=N\N=C(N)N)c1ccc(Br)cc1,-0.68
CC(C)OC(=O)CSc1nnc(-c2ccccc2Cl)o1,2.75
COC(=O)C1=C(O)CSC1=Nc1ccccc1,0.42
COc1cc(OC)c(C2Nc3cccc4cccc(c34)N2)c(OC)c1,1.84
O=C(Nc1ccccc1)C1=NN(c2ccccc2)/C(=C2\C(=O)NN=C2c2ccccc2)S1,0.16
CCOC(=O)c1c(NC(=O)CSc2nnc3c4ccccc4n(CC)c3n2)sc2c1CCC2,0.95
O=S(=O)(c1ccc(Cl)c2ccccc12)N1CCN(c2ccccc2)CC1,1.52
Cc1nn(C)c2ncc3c(=O)[nH]n(C)c3c12,0.49
Cc1ccc(C2=NC(C(F)(F)F)(C(F)(F)F)N=C(N(C)C)O2)cc1,3.72*
O=C(C1CC1)N1CCc2ccccc21,3.31*
Clc1ccc(C2=NN3C(C2)c2ccccc2OC3c2cccnc2)cc1 (configuration not stated),6.05*
